Experimental data taken from PMC5700166.

Legend:
[1] = biological target: T1, GST-Nv-NF-kB (Ser allele) (Nematostella vectensis, UniProt A7UNT2 2-411); assay: protein-binding microarray (PBM); PBM: ~300 nM protein, 6 mM HEPES pH 7.8, 80 mM KCl, 0.5 mM EDTA, 0.5 mM EGTA, 6% glycerol, 35 ng/ul poly-dIdC, 1% milk, 1 h, room temperature; Ap Aiptasia and Nv Nematostella (sea anemones) / Co Capsaspora / Aq Amphimedon (sponge) / Dm Drosophila / Hu human; RHD is the Rel homology domain; high values mean tight binding; conditions: dsDNA, one strand shown
T1 sequence: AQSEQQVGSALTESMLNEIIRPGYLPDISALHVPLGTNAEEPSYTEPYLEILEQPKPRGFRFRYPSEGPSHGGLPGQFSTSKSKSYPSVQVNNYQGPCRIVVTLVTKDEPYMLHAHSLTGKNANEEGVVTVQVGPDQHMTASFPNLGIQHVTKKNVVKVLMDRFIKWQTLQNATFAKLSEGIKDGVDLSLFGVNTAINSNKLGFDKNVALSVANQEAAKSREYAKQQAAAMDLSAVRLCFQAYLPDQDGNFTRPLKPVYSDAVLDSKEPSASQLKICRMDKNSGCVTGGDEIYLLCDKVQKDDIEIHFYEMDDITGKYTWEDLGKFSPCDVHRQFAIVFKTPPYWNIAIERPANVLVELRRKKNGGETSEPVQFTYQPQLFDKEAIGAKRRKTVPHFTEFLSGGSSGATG

GST-Hu-p50 = GST-Hu-p50 (Homo sapiens, UniProt P19838 7-356); assay: as above; conditions: dsDNA, one strand shown
Chain of GST-Hu-p50 (P19838 7-356): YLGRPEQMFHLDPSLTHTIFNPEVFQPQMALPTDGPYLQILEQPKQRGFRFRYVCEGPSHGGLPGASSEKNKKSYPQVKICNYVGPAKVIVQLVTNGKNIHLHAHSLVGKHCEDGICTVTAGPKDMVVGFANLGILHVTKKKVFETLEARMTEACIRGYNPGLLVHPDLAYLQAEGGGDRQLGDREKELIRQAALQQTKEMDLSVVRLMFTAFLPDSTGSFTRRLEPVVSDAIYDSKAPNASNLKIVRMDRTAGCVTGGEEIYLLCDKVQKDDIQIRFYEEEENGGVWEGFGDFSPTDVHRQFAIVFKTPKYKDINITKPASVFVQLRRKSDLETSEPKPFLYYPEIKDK

Row | Sequence | binding signal [1] [z-score] | binding signal (GST-Hu-p50) [z-score]
1 | CCGATTAACATCAAGAGACCCCCTGATGTTAATCGGGTCTTGATTCGCTTGACGCTGCTG | 2.79 | 3.43
2 | CCGATTAACATCACCTCCGTATCTGATGTTAATCGGGTCTTGATTCGCTTGACGCTGCTG | 1.11 | 1.28
3 | CCGATTAACATCAGGAAATTTGATGATGTTAATCGGGTCTTGATTCGCTTGACGCTGCTG | 1.01 | 1
4 | CCGATTAACATCAGGGAATGCCATGATGTTAATCGGGTCTTGATTCGCTTGACGCTGCTG | 2.41 | 1.54
5 | CCGATTAACATCAGGGGATGACCTGATGTTAATCGGGTCTTGATTCGCTTGACGCTGCTG | 3.75 | 3.42
6 | CCGATTAACATCAGGGGAGTAAATGATGTTAATCGGGTCTTGATTCGCTTGACGCTGCTG | 3.92 | 2.72
7 | CCGATTAACATCACTGGGAAAACTGATGTTAATCGGGTCTTGATTCGCTTGACGCTGCTG | 3.57 | 2.39
8 | CCGATTAACATCAAACAACCCCCTGATGTTAATCGGGTCTTGATTCGCTTGACGCTGCTG | 4.83 | 5.05
9 | CCGATTAACATCAAAAAAGACCCTGATGTTAATCGGGTCTTGATTCGCTTGACGCTGCTG | 3.81 | 3.95
10 | CCGATTAACATCATTAGGGTATTTGATGTTAATCGGGTCTTGATTCGCTTGACGCTGCTG | 4.26 | 4.5
11 | CCGATTAACATCACCCTTGCAGGTGATGTTAATCGGGTCTTGATTCGCTTGACGCTGCTG | 1.12 | 2.18
12 | CCGATTAACATCAGGGAATTCCATGATGTTAATCGGGTCTTGATTCGCTTGACGCTGCTG | 5.22 | 4.7
13 | CCGATTAACATCATTTCCCAAAATGATGTTAATCGGGTCTTGATTCGCTTGACGCTGCTG | 2.41 | 1.56
14 | CCGATTAACATCAGGGAATTAACTGATGTTAATCGGGTCTTGATTCGCTTGACGCTGCTG | 3.91 | 2.81
15 | CCGATTAACATCAGGGGACGTTATGATGTTAATCGGGTCTTGATTCGCTTGACGCTGCTG | 4.91 | 
16 | CCGATTAACATCAGGGAATTAGATGATGTTAATCGGGTCTTGATTCGCTTGACGCTGCTG | 3.54 | 2
17 | CCGATTAACATCATGGTGGTACCTGATGTTAATCGGGTCTTGATTCGCTTGACGCTGCTG | 1.05 | 1.07
18 | CCGATTAACATCAGAATTGCCCCTGATGTTAATCGGGTCTTGATTCGCTTGACGCTGCTG | 2.89 | 4.35
19 | CCGATTAACATCAGGACTCTCCCTGATGTTAATCGGGTCTTGATTCGCTTGACGCTGCTG | 2.28 | 3.64
20 | CCGATTAACATCACTGGGATTTCTGATGTTAATCGGGTCTTGATTCGCTTGACGCTGCTG | 1.8 | 2.5
21 | CCGATTAACATCACTACTTTCCCTGATGTTAATCGGGTCTTGATTCGCTTGACGCTGCTG | 5.24 | 3.06
22 | CCGATTAACATCAAATCATCCCCTGATGTTAATCGGGTCTTGATTCGCTTGACGCTGCTG | 6.16 | 4.63
23 | CCGATTAACATCAATCACCCCCATGATGTTAATCGGGTCTTGATTCGCTTGACGCTGCTG | 2.78 | 3.76
